This is part of a sample that, as a whole, favours compounds with a hit. Of some 83,000 tested, about 20% had one in any assay.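 Compound tested at a single concentration for 48 hours in 96-well plates; a percent growth value below 10 was scored as active.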 Unmarked numbers belong to inactive results. The source made the active and inactive calls.
What was measured:
Assay in all cases: NCI-60 one-dose screen, 48 h (100 = growth as untreated, 0 = no growth, -100 = all killed)
[1] = system: DU-145 prostate; details: 10 µM unless noted
[2] = system: K-562 leukemia; details: 10 µM unless noted
[3] = system: MALME-3M melanoma; details: 10 µM unless noted
[4] = system: MDA-MB-231 breast; details: 10 µM unless noted
[5] = system: RXF 393 renal; details: 10 µM unless noted
[6] = system: SF-268 CNS; details: 10 µM unless noted
[7] = system: SF-295 CNS; details: 10 µM unless noted
[8] = system: SF-539 CNS; details: 10 µM unless noted
[9] = system: UACC-257 melanoma; details: 10 µM
[10] = system: M14 melanoma; details: 10 µM unless noted
[11] = system: HCT-15 colon; details: 10 µM unless noted
[12] = system: HT29 colon; details: 10 µM unless noted
[13] = system: SNB-75 CNS; details: 10 µM unless noted
[14] = system: SNB-19 CNS; details: 10 µM unless noted
[15] = system: U251 CNS; details: 10 µM unless noted
[16] = system: PC-3 prostate; details: 10 µM unless noted
[17] = system: SK-MEL-5 melanoma; details: 10 µM unless noted
[18] = system: UACC-62 melanoma; details: 10 µM unless noted
[19] = system: LOX IMVI melanoma; details: 10 µM unless noted
[20] = system: SK-MEL-28 melanoma; details: 10 µM unless noted

SMILES | growth [1] | growth [2] | growth [3] | growth [4] | growth [5] | growth [6] | growth [7] | growth [8] | growth [9] | growth [10] | growth [11] | growth [12] | growth [13] | growth [14] | growth [15] | growth [16] | growth [17] | growth [18] | growth [19] | growth [20]
CC[C@H](C)[C@H]1NC(=O)[C@@H](N[C@](C)(O)[C@@H](N)CC(C)C)[C@@H](C)OC(=O)[C@H](Cc2ccc(OC)cc2)N(C)C(=O)[C@@H]2CCCN2C(=O)[C@H](CC(C)C)NC(=O)[C@@H](C)C(=O)[C@H](C(C)C)OC(=O)C[C@@H]1O | -17.5% (active) | 2.2% (active) | -21.4% (active) | -15.8% (active) | -33.1% (active) | -1.13% (active) | -52.1% (active) | -27.6% (active) | -24.7% (active) | -75.3% (active) | 0.591% (active) | -24.6% (active) | -11.1% (active) | -12.5% (active) | -11.8% (active) | 2.33% (active) | -56.9% (active) | -42.9% (active) | -55.9% (active) | -13.6% (active)
CCOC(=O)C1=C(C)NC(=O)NC1c1ccc(OCC(=O)N/N=C/c2ccc(Cl)cc2)cc1 (stereo not given) | 106% | 94.9% | 101% | 98.7% | 95.6% | 95.1% | 99.5% | 91.3% | 68.7% | 94.6% | 97.5% | 94.3% | 79.1% | 89.5% | 91.9% | 89% | 97.1% | 87.3% | 98.2% | 105%
CCCCCCC[C@@H](O)CC(=O)N[C@H](CCCCN)C(=O)N[C@H](Cc1c[nH]c2ccccc12)C(=O)NC(CCCCN)C(=O)N[C@H](CC(C)C)C(=O)N[C@H](Cc1ccccc1)C(=O)N[C@H](CCCCN)C(=O)N[C@H](CCCCN)C(=O)N[C@H](CC(C)C)C(=O)N1CCCC1C(=O)N[C@H](CCCCN)C(=O)N[C@H](Cc1ccccc1)C(=O)N[C@H](CC(C)C)C(=O)N[C@H](Cc1c[nH]cn1)C(=O)N[C@H](CC(C)C)C(=O)N[C@H](C)C(=O)N[C@H](CCCCN)C(=O)N[C@H](CCCCN)C(=O)N[C@H](Cc1ccccc1)C(=O)O (stereo not given in full) | -77.2% (active) | -33.3% (active) | -2.57% (active) | -71.4% (active) | -39% (active) | -54.2% (active) | -60.8% (active) | -30.8% (active) | -64.9% (active) | -43.4% (active) | -40.3% (active) | -52.7% (active) | -62.3% (active) | -46.4% (active) | -60.5% (active) | -55.3% (active) | -25.7% (active) | -39.2% (active) | -38.6% (active) | -39.8% (active)
COc1cc(NCCN=C(N)NC(N)=NC(C)C)c2ncccc2c1 | 103% | 55.5% | -11% (active) | 69.3% | 101% | 45.1% | 108% | 6.08% (active) | 72.1% | 88.6% | 100% | 61.2% | 63.8% | 84% | 79.7% | 73.4% | 37.2% | 102% | 89.2% | 86.1%
COc1ccc(-c2cn[nH]c2-c2cc(OC)c3c(c2)OCCO3)cc1 | 9.03% (active) | 9.59% (active) | 97.9% | 17.1% | -14% (active) | 25.1% | 28.7% | -34.3% (active) | 75% | 10.6% | 20.7% | 1.7% (active) | -5.75% (active) | 60.4% | 16.4% | 28.4% | 25.4% | 37.6% | 30.2% | 49.3%
O=C(Nc1ccc(Br)c(Cl)c1)c1cc(F)ccc1O | 23.5% | 9.59% (active) | -22.8% (active) | -20% (active) | -5.62% (active) | 19.1% | -53.1% (active) | 5.17% (active) | -23.5% (active) | -14.3% (active) | 7.56% (active) | 0.733% (active) | 8.82% (active) | 19.4% | 12.3% | 5.07% (active) | -90.3% (active) | -3.96% (active) | -61.4% (active) | -7.64% (active)
Cc1ccc(OCCn2c(C)nn(-c3ccc(Cl)cc3)c2=O)cc1 | 135% | 107% | 99.8% | 103% | 125% | 117% | 98.9% | 110% | 104% | 102% | 111% | 119% | 82.6% | 109% | 101% | 92.4% | 109% | 103% | 96.3% | 101%
CCN(CC)P(=O)(N(CC)CC)N(CCCSC/C=C(\C)CC/C=C(\C)CCC=C(C)C)CCCN1CCN(C)CC1 | 106% | 71.8% | 98.7% | 111% | 91.3% | 102% | 96.4% | 106% | 110% | 107% | 93.2% | 98.9% | 93% | 92.8% | 101% | 95.5% | 100% | 94.2% | 81.3% | 107%
